Source: PubChem BioAssay (EPA / NIEHS)
Calls of active or inactive are those of the source. Rule for the calls: active = hit-call score of the fitted dose curve at least 0.9, where 1 is the maximum; inactive = score below 0.9.

Tests used:
Conditions in all cases: mRNA level, 48 h; actives raise or lower the signal
CYP2E1 (gene 1571) = assay: LTEA_HepaRG_CYP2E1: Life Technologies and Expression Analysis (LTEA) Assay for CYP2E1 using HepaRG (AID 2283485)
Procedure, shortened: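 Readout is qRT-PCR of CYP2E1 mRNA, normalized to three housekeeping genes and fitted bidirectionally against 0.5% DMSO. HepaRG cells were dosed 48 h at eight concentrations, highest 100 uM with half-log dilutions.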

CYP4A11 (gene 1579) = assay: LTEA_HepaRG_CYP4A11: Life Technologies and Expression Analysis (LTEA) Assay for CYP4A11 using HepaRG (AID 2283486)
Procedure, shortened: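 Readout is CYP4A11 transcript level by qRT-PCR, normalized to three housekeeping genes and fitted bidirectionally against 0.5% DMSO. Human HepaRG cells were treated 48 h, in duplicate, with an 8-point half-log series topping at 100 uM.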

[1] = read-out: Cytochrome P450 3A4 (Homo sapiens) (UniProt P08684); assay: LTEA_HepaRG_CYP3A4: Life Technologies and Expression Analysis (LTEA) Assay for CYP3A4 using HepaRG (AID 2283487)
Procedure, shortened: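 CYP3A4 transcript measured by TaqMan qRT-PCR and normalized to three housekeeping genes after 48 h chemical exposure of human HepaRG cells. Top concentration 100 uM, half-log steps, 0.5% DMSO vehicle; gain or loss fitted against DMSO baseline.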

[2] = read-out: DNA damage-inducible transcript 3 (DDIT3), DDIT3 (gene 1649); assay: LTEA_HepaRG_DDIT3: Life Technologies and Expression Analysis (LTEA) Assay for DNA damage-inducible transcript 3 (DDIT3) using HepaRG (AID 2283488)
Procedure, shortened: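 Cells are human HepaRG liver cells treated for 48 h with eight half-log concentrations up to 100 uM in 0.5% DMSO. Transcript levels come from qRT-PCR normalized to three housekeeping genes, with activity fitted in both directions relative to vehicle.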

[3] = read-out: Pro-epidermal growth factor (Homo sapiens) (UniProt P01133); assay: LTEA_HepaRG_EGF: Life Technologies and Expression Analysis (LTEA) Assay for Epidermal growth factor (EGF) using HepaRG (AID 2283489)
Procedure, shortened: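 EGF transcript measured by Fluidigm TaqMan qRT-PCR with three housekeeping genes for normalization, 48 h after dosing HepaRG cultures in duplicate (top 100 uM, half-log steps, 0.5% DMSO vehicle). Gain or loss relative to DMSO fitted.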

[4] = read-out: Early growth response protein 1 (EGR1) transcription factor, EGR1 (gene 1958); assay: LTEA_HepaRG_EGR1: Life Technologies and Expression Analysis (LTEA) Assay for Early growth response protein 1 (EGR1) transcription factor using HepaRG (AID 2283490)
Procedure, shortened: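 EGR1 transcript levels quantified by qRT-PCR (Fluidigm arrays) against three housekeeping genes after 48 h chemical exposure of HepaRG cells. Eight-point half-log series topping at 100 uM, 0.5% DMSO vehicle, analyzed for gain or loss.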

[5] = read-out: Ezrin (EZR), EZR (gene 7430); assay: LTEA_HepaRG_EZR: Life Technologies and Expression Analysis (LTEA) Assay for Ezrin (EZR) using HepaRG (AID 2283491)
Procedure, shortened: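 HepaRG, 48 h chemical exposure, 8-pt half-log series from 100 uM, 0.5% DMSO vehicle, duplicates. Read-out: EZR mRNA by TaqMan qRT-PCR (Fluidigm array), housekeeping-normalized; bidirectional curve fit vs DMSO baseline.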

[6] = read-out: Cytochrome P450 3A7 (Homo sapiens) (UniProt P24462); assay: LTEA_HepaRG_CYP3A7: Life Technologies and Expression Analysis (LTEA) Assay for CYP3A7 using HepaRG (AID 2283492)
Procedure, shortened: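 CYP3A7 transcript measured by qRT-PCR (ACTB, GAPDH, POLR2A normalization) after 48 h chemical exposure of HepaRG cells in duplicate. Eight half-log concentrations, maximum 100 uM, 0.5% DMSO vehicle; bidirectional curve fitting against DMSO baseline.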

CYP3A5 (gene 1577) = assay: LTEA_HepaRG_CYP3A5: Life Technologies and Expression Analysis (LTEA) Assay for CYP3A5 using HepaRG (AID 2283493)
Procedure, shortened: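 Human HepaRG hepatic cells receive 48 h chemical treatment at eight concentrations (half-log steps from 100 uM) in 0.5% DMSO. Expression of CYP3A5 is quantified by Fluidigm qRT-PCR and normalized to three reference genes.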

[7] = read-out: Fatty Acid-Binding Protein 1 (FABP1), FABP1 (gene 2168); assay: LTEA_HepaRG_FABP1: Life Technologies and Expression Analysis (LTEA) Assay for Fatty Acid-Binding Protein 1 (FABP1) using HepaRG (AID 2283494)
Procedure, shortened: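 FABP1 expression by TaqMan qRT-PCR, normalised to three housekeeping genes, in HepaRG cells after 48 h chemical treatment. Eight-point half-log series topping at 100 uM in 0.5% DMSO, duplicates; gain or loss fitted relative to vehicle.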

[8] = read-out: Cytochrome P450 4A22 (Homo sapiens) (UniProt Q5TCH4); assay: LTEA_HepaRG_CYP4A22: Life Technologies and Expression Analysis (LTEA) Assay for Cytochrome P450 4A22 (CYP4A22) using HepaRG (AID 2283495)
Procedure, shortened: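 Gene expression measured by qRT-PCR against three housekeeping genes (ACTB, GAPDH, POLR2A), with gain or loss fitted relative to 0.5% DMSO vehicle. HepaRG cultures received 48 h chemical treatment, top concentration 100 uM, half-log steps, duplicate wells.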

[9] = read-out: Cytochrome P450 7A1 (Homo sapiens) (UniProt P22680); assay: LTEA_HepaRG_CYP7A1: Life Technologies and Expression Analysis (LTEA) Assay for Cytochrome P450 7A1 (CYP7A1) using HepaRG (AID 2283496)
Procedure, shortened: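 HepaRG, 48 h exposure, 8-pt half-log series from 100 uM, 0.5% DMSO vehicle, duplicates. Readout: TaqMan qRT-PCR mRNA vs three housekeeping genes; bidirectional curve fit against DMSO baseline.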

[10] = read-out: Glutathione S-Transferase (GSTA2), GSTA2 (gene 2939); assay: LTEA_HepaRG_GSTA2: Life Technologies and Expression Analysis (LTEA) Assay for Glutathione S-Transferase (GSTA2) using HepaRG (AID 2283497)
Procedure, shortened: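 GSTA2 transcript levels came from Fluidigm TaqMan qRT-PCR normalized to three housekeeping genes, fitted in both directions against DMSO. HepaRG cultures received chemicals for 48 h in serum-free induction medium (0.5% DMSO), 8 half-log concentrations up to 100 uM, duplicate.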

[11] = read-out: Glutamate-cysteine ligase catalytic (GCLC), GCLC (gene 2729); assay: LTEA_HepaRG_GCLC: Life Technologies and Expression Analysis (LTEA) Assay for Glutamate-cysteine ligase catalytic (GCLC) using HepaRG (AID 2283498)
Procedure, shortened: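 Expression by TaqMan qRT-PCR, normalized to three housekeeping genes (ACTB, GAPDH, POLR2A), with up- or down-regulation fitted against DMSO. HepaRG cells dosed in duplicate for 48 h with 8 half-log concentrations up to 100 uM, vehicle 0.5% DMSO.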

[12] = read-out: growth arrest and DNA damage 45 (GADD45G), GADD45G (gene 10912); assay: LTEA_HepaRG_GADD45G: Life Technologies and Expression Analysis (LTEA) Assay for growth arrest and DNA damage 45 (GADD45G) using HepaRG (AID 2283499)
Procedure, shortened: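 GADD45G transcript level by qRT-PCR (housekeeping-normalized: ACTB, GAPDH, POLR2A) after 48 h chemical treatment of a single HepaRG lot in serum-free induction medium; eight-point half-log series up to 100 uM in 0.5% DMSO, duplicates, up- or down-regulation scored.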

[13] = read-out: Heat shock 70 kDa protein 1 (HSPA1A), gene 3303; assay: LTEA_HepaRG_HSPA1A: Life Technologies and Expression Analysis (LTEA) Assay for Heat shock 70 kDa protein 1 (HSPA1A) using HepaRG (AID 2283502)
Procedure, shortened: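 Cells were plated and cultured for 48 h, then switched to serum-free induction medium. Chemicals were added at eight half-log concentrations up to 100 uM for 48 h. RNA was then isolated and HSPA1A measured by qRT-PCR with bidirectional curve fitting against DMSO.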

[14] = read-out: 3-Hydroxy-3-Methylglutaryl-CoA Synthase 2 (HMGCS2), HMGCS2 (gene 3158); assay: LTEA_HepaRG_HMGCS2: Life Technologies and Expression Analysis (LTEA) Assay for 3-Hydroxy-3-Methylglutaryl-CoA Synthase 2 (HMGCS2) using HepaRG (AID 2283504)
Procedure, shortened: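 Readout is HMGCS2 transcript by qRT-PCR, housekeeping-normalised (ACTB/GAPDH/POLR2A) and fitted bidirectionally against 0.5% DMSO. Differentiated HepaRG cells received chemicals 48 h, duplicate wells, eight half-log concentrations topping at 100 uM.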

[15] = read-out: Hypoxia-inducible factor 1-alpha (Homo sapiens) (UniProt Q16665); assay: LTEA_HepaRG_HIF1A: Life Technologies and Expression Analysis (LTEA) Assay for Hypoxia-inducible factor 1 (HIF1A) Trancription factor using HepaRG (AID 2283503)
Procedure, shortened: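 HIF1A transcript level read by qRT-PCR (ACTB, GAPDH, POLR2A normalization) after 48 h chemical exposure of HepaRG cultures. Eight half-log concentrations, top 100 uM, 0.5% DMSO vehicle, duplicates; bidirectional curve fit against DMSO baseline.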

[16] = read-out: Glutathione S-transferase M3 (GSTM3), GSTM3 (gene 2947); assay: LTEA_HepaRG_GSTM3: Life Technologies and Expression Analysis (LTEA) Assay for Glutathione S-transferase M3 (GSTM3) using HepaRG (AID 2283501)
Procedure, shortened: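 GSTM3 transcript levels came from Fluidigm TaqMan qRT-PCR normalized to three housekeeping genes, fitted in both directions against DMSO. HepaRG cultures received chemicals for 48 h in serum-free induction medium (0.5% DMSO), 8 half-log concentrations up to 100 uM, duplicate.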

[17] = read-out: Glutamate-cysteine ligase regulatory (GCLM), GCLM (gene 2730); assay: LTEA_HepaRG_GCLM: Life Technologies and Expression Analysis (LTEA) Assay for Glutamate-cysteine ligase regulatory (GCLM) using HepaRG (AID 2283500)
Procedure, shortened: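 Endpoint is GCLM transcript level by qRT-PCR, normalized to three housekeeping genes, after 48 h chemical exposure of human HepaRG cells (0.5% DMSO vehicle, top 100 uM, half-log dilutions). Fitting was bidirectional relative to DMSO.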

Measured: AC50

Chain of Cytochrome P450 3A7 (Homo sapiens) (P24462 whole entry, looked up): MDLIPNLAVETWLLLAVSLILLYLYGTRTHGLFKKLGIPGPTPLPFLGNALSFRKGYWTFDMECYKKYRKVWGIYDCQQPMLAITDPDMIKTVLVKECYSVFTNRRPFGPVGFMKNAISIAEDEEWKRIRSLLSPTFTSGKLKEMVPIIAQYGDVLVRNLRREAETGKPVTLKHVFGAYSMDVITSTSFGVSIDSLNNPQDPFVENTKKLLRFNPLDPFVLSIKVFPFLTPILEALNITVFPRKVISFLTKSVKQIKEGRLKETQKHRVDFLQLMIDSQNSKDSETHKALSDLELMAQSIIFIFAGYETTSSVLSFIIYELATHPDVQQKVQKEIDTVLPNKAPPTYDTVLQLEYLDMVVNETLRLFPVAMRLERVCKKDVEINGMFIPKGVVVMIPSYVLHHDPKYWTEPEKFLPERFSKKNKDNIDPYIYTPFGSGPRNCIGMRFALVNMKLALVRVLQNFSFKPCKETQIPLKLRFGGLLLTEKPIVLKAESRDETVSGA
Chain of Cytochrome P450 3A4 (Homo sapiens) (P08684 whole entry, looked up): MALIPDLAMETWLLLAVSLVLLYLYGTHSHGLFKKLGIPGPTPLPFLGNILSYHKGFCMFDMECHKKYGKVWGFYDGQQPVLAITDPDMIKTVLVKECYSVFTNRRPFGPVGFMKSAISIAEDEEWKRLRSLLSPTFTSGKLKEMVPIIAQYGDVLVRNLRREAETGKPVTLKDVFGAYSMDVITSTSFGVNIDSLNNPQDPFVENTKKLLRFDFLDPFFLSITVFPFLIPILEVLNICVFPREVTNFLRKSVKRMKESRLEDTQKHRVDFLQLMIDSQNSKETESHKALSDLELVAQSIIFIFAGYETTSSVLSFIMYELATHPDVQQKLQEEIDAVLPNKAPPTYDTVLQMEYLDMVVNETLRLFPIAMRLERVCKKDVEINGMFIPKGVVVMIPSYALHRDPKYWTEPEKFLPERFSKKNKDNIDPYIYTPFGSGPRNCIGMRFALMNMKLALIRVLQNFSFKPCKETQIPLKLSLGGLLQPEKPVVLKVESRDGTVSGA
Chain of Hypoxia-inducible factor 1-alpha (Homo sapiens) (Q16665 whole entry, looked up): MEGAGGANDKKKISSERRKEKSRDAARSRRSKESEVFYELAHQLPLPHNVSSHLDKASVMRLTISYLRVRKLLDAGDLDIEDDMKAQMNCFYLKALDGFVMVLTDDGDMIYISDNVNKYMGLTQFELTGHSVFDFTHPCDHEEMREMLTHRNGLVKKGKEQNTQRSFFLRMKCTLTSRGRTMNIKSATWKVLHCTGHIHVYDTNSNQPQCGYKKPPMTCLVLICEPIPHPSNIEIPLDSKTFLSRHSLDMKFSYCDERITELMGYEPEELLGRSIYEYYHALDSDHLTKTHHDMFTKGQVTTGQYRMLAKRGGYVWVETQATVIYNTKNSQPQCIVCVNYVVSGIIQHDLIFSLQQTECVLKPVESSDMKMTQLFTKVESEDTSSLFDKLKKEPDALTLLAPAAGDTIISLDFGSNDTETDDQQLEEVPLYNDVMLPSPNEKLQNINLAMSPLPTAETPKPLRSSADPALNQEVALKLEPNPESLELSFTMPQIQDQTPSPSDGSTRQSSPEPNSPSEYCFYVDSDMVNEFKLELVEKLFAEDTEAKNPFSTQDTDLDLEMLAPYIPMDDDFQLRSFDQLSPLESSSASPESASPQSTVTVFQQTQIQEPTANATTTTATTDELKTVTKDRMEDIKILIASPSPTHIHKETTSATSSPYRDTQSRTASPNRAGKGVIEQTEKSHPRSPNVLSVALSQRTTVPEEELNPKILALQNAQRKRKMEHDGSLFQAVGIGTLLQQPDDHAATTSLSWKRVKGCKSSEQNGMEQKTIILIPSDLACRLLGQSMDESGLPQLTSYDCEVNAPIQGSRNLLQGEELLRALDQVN

NNC(=O)c1ccncc1
inactive: CYP2E1 (gene 1571) | CYP4A11 (gene 1579) | [1] | [2] | [3] | [4] | [5] | [6] | CYP3A5 (gene 1577) | [7] | [8] | [9] | [10] | [11] | [12] | [13] | [14]

CCn1nc(C)c2c1C(=O)NCC(c1ccc(O)cc1)=N2
active: CYP4A11 (gene 1579) 27.9 µM | [1] 29.9 µM | [6] 34.1 µM | [8] 33.9 µM
inactive: CYP2E1 (gene 1571) | [2] | [3] | [4] | [5] | CYP3A5 (gene 1577) | [7] | [9] | [10] | [11] | [12] | [13] | [15] | [14]

CCN(CC)C(=S)SSC(=S)N(CC)CC
inactive: CYP2E1 (gene 1571) | CYP4A11 (gene 1579) | [1] | [2] | [3] | [4] | [5] | [6] | CYP3A5 (gene 1577) | [8] | [9] | [10] | [11] | [12] | [16] | [13] | [14]

CCCCCCCC1CCC(=O)O1 (centres undefined)
inactive: [2] | [3] | [4] | [5] | [7] | [10] | [11] | [12] | [17] | [13] | [15] | [14]
